Laboratory results as given in PubChem BioAssay (NCATS).
Inconclusive results are not listed. Entries that show only a call come without a potency. The source made the active and inactive calls. Calls follow the shape of the dose curve; as a rule, active = well fitted cell-killing curve with a large enough effect; inconclusive = small, poorly fitted or top-dose-only effect; inactive = flat fitted curve, though single readings scatter.

experiment: Cell Viability - LYMP1-002 - Assay at 40 hr (AID 994); conditions: LYMP1-002 lymphoblastoid cell viability; series mostly up to 92.2 µM; also: nearly all actives have a fitted effect of over 60% in size
Outline: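 Luminescent ATP signal served as the viability readout, with decreases taken as toxicity. Cells were treated with compounds across a concentration range for 40 hours at 37 C, and AC50 values came from standard Hill modeling.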
Potency is read from the fitted curve at half-maximal effect.

Compound	Potency
Oc1ccc2cc(SSc3ccc4cc(O)ccc4c3)ccc2c1	39.8 µM (active)
Nc1ccc2cc3ccccc3cc2c1	inactive
CN(C)c1ccc(C2(c3ccc(N(C)C)cc3)OC(=O)c3cc(N(C)C)ccc32)cc1	inactive
Cc1cc(Nc2ccc(O)cc2)ccc1N	inactive
Cc1cc(O)c(C(C)(C)C)cc1Sc1cc(C(C)(C)C)c(O)cc1C	39.8 µM (active)
C=C(C)c1ccccc1	inactive
O=C1OC2(c3cc(Br)c(O)c(Br)c3Oc3c2cc(Br)c(O)c3Br)c2c(Cl)c(Cl)c(Cl)c(Cl)c21	inactive
ClC1=C(Cl)C(Cl)(Cl)C(Cl)=C1Cl	inactive
C=CC(=O)OCCOCCOC(=O)C=C	25.1 µM (active)
CNc1ccc(O)cc1	25.1 µM (active)
CC(=O)Nc1ccc(C(=O)CCl)cc1	39.8 µM (active)
CCC(C)Nc1ccc(NC(C)CC)cc1 (configuration not stated)	15.8 µM (active)
O=C=Nc1ccc(Cc2ccc(N=C=O)cc2)cc1	inactive
c1ccc2c(c1)ccc1cc3c(ccc4ccccc43)cc12	inactive
c1ccc2c(c1)-c1cccc3c1c-2cc1ccccc13	inactive
O=[N+]([O-])c1cc([N+](=O)[O-])c2ccc(S(=O)(=O)O)cc2c1O	inactive
O=Cc1ccc(Cl)c(Cl)c1	inactive
